Assay results as given in PubChem BioAssay (NCI).
This is part of a sample that, as a whole, favours compounds with a hit. Of some 79,000 tested, about 15% had one in any assay. No stated cut-off is given here; in the data, active means growth inhibition above about 70%; inactive means the rest.

Assays:
[1] = NCI Yeast Anticancer Drug Screen. Data for the rad50 strain (AID 155);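 further: 0% = growth of vehicle-only cultures of the same strain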; settings: S. cerevisiae rad50 strain growth inhibition; at 50.0 µM; active compounds read high
How it was run: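 A DNA repair-deficient yeast mutant serves as the test organism; compound-induced growth inhibition is calculated against vehicle-treated cells.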

[2] = NCI Yeast Anticancer Drug Screen. Data for the mec2-1 strain (AID 157); settings: S. cerevisiae mec2-1 strain, at 50.0 µM, active compounds read high
How it was run: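 Using mec2-1 yeast: add compound, measure growth, express inhibition versus vehicle-treated cultures.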

[3] = NCI Yeast Anticancer Drug Screen. Data for the sgs1 mgt1 strain (AID 161);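 further: 0% = growth of cultures given vehicle only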; settings: S. cerevisiae sgs1 mgt1 strain, at 50.0 µM, active compounds read high
How it was run: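 Growth of a repair-deficient yeast mutant was monitored after compound treatment and expressed as inhibition relative to vehicle-treated cultures.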

[4] = NCI Yeast Anticancer Drug Screen. Data for the cln2 rad14 strain (AID 165);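 further: 0% = growth equal to vehicle treated cultures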; settings: S. cerevisiae cln2 rad14 strain, at 50.0 µM, active compounds read high
How it was run: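 Yeast strain cln2 rad14, bearing defects in cell cycle control and DNA repair, serves as the test system; values reflect growth inhibition compared with vehicle.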

[5] = NCI Yeast Anticancer Drug Screen. Data for the bub3 strain (AID 167); settings: S. cerevisiae bub3 mutant strain, at 50.0 µM, active compounds read high
How it was run: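 Inhibition values come from growth of compound-treated mutant yeast normalised to vehicle-treated controls.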

[6] = NCI Yeast Anticancer Drug Screen. Data for the mlh1 rad18 strain (AID 175); settings: S. cerevisiae mlh1 rad18 strain growth inhibition; at 50.0 µM; active compounds read high
How it was run: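 Steps: expose repair-defective yeast to compound; measure growth; express inhibition against vehicle-treated controls.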

Measured: growth inhibition

O=C(COc1ccccc1)Nc1cccc2ccccc12
inactive: [1] 4.5% | [2] 24.5% | [3] 6.6% | [4] -3.7% | [5] 10.4% | [6] 29.2%

CC(C)(C)NC1=C([N+](=O)[O-])CCCC1
inactive: [1] 4.25% | [2] 6% | [3] -1.05% | [4] -19.6% | [5] 11.9% | [6] 4.5%

CCOC(=O)OC1C(OC)OC2COC(c3ccccc3)OC2C1OC(=O)OCC (stereo unspecified)
inactive: [1] -1.4% | [2] -13.3% | [3] -20% | [4] -15.7% | [5] -2.25% | [6] 11.4%

C=C1CC(C)(COc2cc(=O)oc3ccccc23)OC1=O (stereo unspecified)
inactive: [1] 51% | [2] 30.3% | [3] 53.2% | [4] 38.5% | [5] 25.6% | [6] 40.5%

O=[N+]([O-])c1ccc(CCCCCc2ccccc2)cc1
inactive: [1] -6.15% | [2] -17.6% | [3] 0.6% | [4] -75.2% | [5] 4.5% | [6] -21.4%

COc1ccc(OC)c(NC(=O)Oc2cc(C)c(Cl)c(C)c2)c1
inactive: [1] 5.85% | [2] -1.85% | [3] 7.1% | [4] 8.25% | [5] 9.1% | [6] 6.35%

FC(F)(F)c1cc(NC(=S)SCc2ccc(Cl)cc2)ccc1Cl
inactive: [1] 22.8% | [2] 8.7% | [3] 16.2% | [4] 14.6% | [5] 13.6% | [6] 11.2%

O=C(O)CCCCCCCCCCCc1ccccc1
inactive: [1] -30.8% | [2] -16.8% | [3] -19.3% | [4] -13.2% | [5] 5.55% | [6] -38.5%

COC(=O)N/N=C(\c1ccc(OC)cc1)C(c1ccc(OC)cc1)C1(O)C(=O)Nc2c(C)cc(Cl)cc21 (stereo unspecified)
inactive: [1] 20.1% | [2] 14.8% | [3] -4.35% | [4] -30.6% | [5] 18.6% | [6] 18.6%

O=C(Cc1ccccc1)NCc1ccccc1Cl
inactive: [1] -1.05% | [2] 9.2% | [3] 5.65% | [4] 0.05% | [5] 9.75% | [6] 6.05%

N=C(N)c1nc2ccccc2s1
inactive: [1] 6.2% | [2] -13.5% | [3] 17.4% | [4] 7.65% | [5] 24% | [6] 5.3%

CSc1nc(N)cc(Cl)n1
inactive: [1] 7.75% | [2] -25.5% | [3] -12.4% | [4] 5.85% | [5] -1.9% | [6] -9.7%

Cc1ccc2c(c1)SN(CN1C(=O)c3ccccc3C1=O)N2
inactive: [1] -37.1% | [2] -43.6% | [3] -7.15% | [4] -19% | [5] -38.7% | [6] -28.9%

COc1cc(CC2c3cc(OC)c(OC)cc3CCN2C)c(Oc2cc3c(cc2OC)-c2c(OC)c(OC)c(OC)c4c2C(C3)N(C)CC4)cc1OC (stereo unspecified)
inactive: [1] 9.7% | [2] -0.95% | [3] -7.05% | [4] 13.8% | [5] 0.3% | [6] 1.2%

Fc1ccc2c(c1)Nc1ccccc1S2
inactive: [1] -6.1% | [2] -1.95% | [3] 7.65% | [4] -8.85% | [5] -16% | [6] -14.6%

CCC(=O)OCC(C)COC(=O)CC
inactive: [1] 9.55% | [2] 11.8% | [3] 4.1% | [4] 1.05% | [5] -8.4% | [6] -5.25%

Cc1nc(-n2nc(-c3ccccc3)cc2-c2ccccc2)sc1C(=O)/C=C/c1ccccc1
inactive: [1] 6.95% | [2] 18.9% | [3] 14.7% | [4] 9.1% | [5] 29.6% | [6] 12.9%

Cc1cc(C#N)c[n+](C)c1
inactive: [1] -7.25% | [2] -14.3% | [3] -25% | [4] 16.1% | [5] 5.25% | [6] -3.75%

[O-][N+](=Nc1ccc(Sc2ccccc2)cc1)c1ccc(Sc2ccccc2)cc1
inactive: [1] -4.65% | [2] 2.3% | [3] 19% | [4] -17% | [5] 21.9% | [6] 28.1%

ICC1OCOC2C(CI)OCOC12 (stereo unspecified)
inactive: [1] 5.1% | [2] 1.3% | [3] -5.3% | [4] -1.8% | [5] 4.75% | [6] 9.5%

CCOC(=O)/C=C/c1cccc(F)c1
inactive: [1] 19.2% | [2] -5.25% | [3] 7.85% | [4] 12% | [5] 12.2% | [6] 10.5%
